Results published in PubChem BioAssay AID652235 (Sanford-Burnham Center for Chemical Genomics, 2013).
The other results are listed elsewhere or left out. Activity calls are given as the source filed them.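 The calls were made as follows: active = inhibition of at least 50% in the primary cell screen; inactive = the rest.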

biological target: Matrix metalloproteinase-14 (Homo sapiens) (UniProt P50281); assay: retesting blockers of MT1-MMP activation – single concentration, fluorescence, HT1080 RFP-PRO-GFP cells, confirmation (AID 652235); details: GFP and RFP fluorescence ratio, overnight, at 20 µM, active compounds read high

SMILES	inhibition
O=c1ccc2c(-c3ccccc3S(=O)(=O)O)c3ccc(O)c(O)c3oc-2c1O	48.5% (inactive)
CN=C1C=C/C(=N/N=c2\ccn(O)cc2C)C=C1C	43.7% (inactive)
Nc1ccc(Nc2ccccc2)cc1	12.6% (inactive)
O=C(NNc1c2ccccc2nc2ccccc12)c1cc2ccccc2cc1O	52.9% (active)
O=C(c1cccc(Cl)c1)N1CCN(Cc2ccccc2)CC1	-1.11% (inactive)
Cc1cc2ccccc2n1CCNC(=O)COc1ccc2ccccc2c1	6.16% (inactive)
COc1ccc(C)cc1Nc1nc(-c2c(C)[nH]c3ccccc23)cs1	4.82% (inactive)
O=C1CCCC(O)=C1N=Nc1ccc(S(=O)(=O)N2CCOCC2)cc1	4.19% (inactive)
O=P(O)(CP(=O)(c1ccccc1)c1ccccc1)c1ccccc1	-1.14% (inactive)
